Holding throughout (experiment): NCI-60 one-dose screen, 48 h (100 = growth as untreated, 0 = no growth, -100 = all killed)
What all share (conditions): 10 µM unless noted

Test [1] relates to NCI-H23 lung.
Test [2] concerns NCI-H226 lung.
For test [3], the system named is NCI-H322M lung.
Test [4] has as its system HOP-62 NSCLC.
Test [5] deals with NCI-H460 lung.
Test [6] concerns NCI-H522 lung.
In test [7] the test system is A549/ATCC NSCLC.
The subject of test [8] is 786-0 renal.
Test [9] deals with COLO 205 colon.

Compounds without any hit were thinned out: in the full panel of roughly 83,000, 20% have a hit.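 Compound tested at a single concentration for 48 hours in 96-well plates; a percent growth value below 10 was scored as active.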 Unmarked numbers belong to inactive results. Activity calls are given as the source filed them.

In the case of `CC[C@H](C)[C@H](N)C(=O)O`, the growth in test [1] is 111%; in test [2], 96.5%; in test [3], 96.9%; in test [4], 102%; in test [5], 108%; in [6], 101%. The figures for the growth in test [7], in test [8] and in test [9] were 103%, 112% and 103%, respectively.

On to `O=C(Nc1ccccc1)c1cc2ccccc2s1`, for which the growth in [1] is 74.8%; in [2], 88.4%; in test [3] it was 75.6%; in test [4], 94.5%; in test [5] it was 39.7%; in test [6], 82.4%. For the same compound, the growth in test [7] was 69.4%; in test [8], 92.8%; in test [9], 95.1%.

Take `Cc1ccccc1NC(=O)c1sc2nc3c(cc2c1N)C(=O)CCC3`: the growth in test [1] was 50.6%; in [2], 65.8%; in [3] it was 71.4%; in [4], 38.2%; in [5], 15.3%; in test [6], 12.5%. In addition, the growth in [7] is 37.6%; in [8], 51.6%; in test [9] it was 6.12% (active).

In the case of `CCOC(=O)C1=C(C(=O)OCC)N(c2cc(OC)c(OC)c(OC)c2)C(N)=C(C#N)C1c1cc(=O)[nH]c2ccccc12` (stereo not drawn), the growth was 104% in test [1]; 96.7% in test [2]; 97.3% in [3]; 92.4% in test [4]; 105% in test [5]; 90.2% in test [6]. The growth in [7] is 105%; in test [8] it was 101%; in test [9], 111%.

On to `Cc1ccc(C)c(NC(=O)c2sc3c(=O)[nH]cnc3c2C)c1`, for which the growth is 93.4% in test [1]; 106% in test [2]; 103% in [3]; 80.8% in [4]; 81.9% in test [5]; 64.9% in [6]. For the same compound, the growth in test [7] was 74.6%; in test [8], 89.9%; in test [9], 83.3%.

Consider `COc1ccc(-c2cnc(-c3ccncc3-c3cccc(OC)c3)o2)cc1`, for which the growth in [1] is 19.4%; in test [2], 15.3%; in [3], 56.3%; in [4] it was 26.3%; in test [5], 7.36% (active); in [6], -59.9% (active). The growth is 30.7% in [7], 24.8% in test [8] and -44.1% (active) in test [9].

Consider `C=CCOC(=O)C1=C(C)NC2=C(C(=O)CCC2)C1c1ccc(F)cc1` (stereo not drawn), for which the growth in test [1] is 92.4%; in test [2] it was 89.9%; in test [3], 95.6%; in test [4], 85.9%; in test [5], 106%; in test [6], 82.4%. Moreover, the results for the growth in test [7], in test [8] and in test [9] were 97.3%, 99.9% and 103%, respectively.

Regarding `CCN(CC)c1cc(C)c(Cc2c(OC)ccc3ccccc23)cc1C`, the growth in [1] was 93.7%; in test [2], 92.3%; in test [3], 96.9%; in [4], 85%; in [5], 95.1%; in [6], 74.7%. Moreover, the results for the growth in test [7], in test [8] and in test [9] were 82.8%, 100% and 96.7%, respectively.

Turning to `CCN(CC)C(=O)O/N=C(/C)c1ccccc1`, the growth in test [1] is 95.1%; in test [2], 114%; in test [3], 102%; in test [4], 110%; in [5], 110%; in test [6], 92.1%. Also, the values for the growth in [7], in test [8] and in test [9] were 96.1%, 96.6% and 115%, respectively.

Take `COc1nccc2c(Sc3ccccc3)nc(N)nc12`: the growth in [1] is 98.8%; in test [2] it was 103%; in test [3] it was 110%; in test [4] it was 113%; in test [5], 109%; in [6], 88.1%. Further, the growth was 104% in test [7], 88.9% in test [8] and 117% in test [9].

Take `CC(C)(C)[Si](C)(C)OC1[C@@H](O[Si](C)(C)C(C)(C)C)[C@@H](CNC(=O)NC(=O)NC(=O)CCl)O[C@H]1n1cnc2c(NC(=O)Nc3ccccc3)ncnc21` (stereo partly drawn): the growth in test [1] was -35.6% (active); in [2], 88.2%; in test [3] it was 103%; in test [4] it was 36.7%; in [5], 43.5%; in [6] it was -78.6% (active). Moreover, the values for the growth in test [7], in test [8] and in [9] were 55.8%, 26.6% and 57.1%, respectively.

`COc1ccc(C(=O)C(CN(C)C)c2ccc(OC)cc2)cc1` (stereo not drawn): the growth in test [1] was 89.8%; in [2] it was 84.2%; in [3] it was 93.2%; in [4], 96%; in test [5], 86.3%; in [6], -27.1% (active). Moreover, the growth is 86.3% in test [7], 28.6% in [8] and 57.4% in test [9].

As for `Clc1ccc(-c2cnc3nonc3n2)s1`, the growth is 74.3% in test [1]; 100% in [2]; 96.6% in test [3]; 84.5% in test [4]; 92.6% in test [5]; 53.5% in test [6]. The growth in test [7] is 85%; in test [8], 86.1%; in test [9], 67.6%.

Turning to `c1cc(C2CCCCC2)ccc1-c1cnc2nonc2n1`, the growth in test [1] is 38.7%; in test [2], 47.5%; in test [3] it was 50.1%; in [4], 18.5%; in test [5], 14.4%; in test [6], -2.99% (active). The growth in test [7] is 34.6%; in test [8], 13.5%; in test [9], 2.48% (active).

As to `CC(C)c1ccc(-c2cnc3nonc3n2)cc1`, the growth in test [1] was 56.2%; in test [2], 77.5%; in test [3], 65.8%; in test [4] it was 57.7%; in [5] it was 70.5%; in [6], 20%. Besides, the values for the growth in [7], in [8] and in [9] were 53.2%, 10.6% and 38.1%, respectively.

Consider `CCN(CC)Cc1cc(Nc2ccnc3ccc(OC)cc23)ccc1O`, for which the growth in test [1] is 56%; in test [2] it was 56.4%; in [3], 38.5%; in test [4], 71.2%; in test [5], 20.1%; in test [6], -1.72% (active). Further, the growth in test [7] was 22.5%; in test [8], 18.2%; in [9], 78.2%.

As to `c1cn2cc(-c3ccc4ncn(C5CCCCC5)c4c3)nc(-c3ccc4c(c3)ncn4C3CCCCC3)c2n1`, the growth was -41.5% (active) in test [1]; -56.4% (active) in test [2]; 1.23% (active) in test [3]; -55.4% (active) in test [4]; -48.5% (active) in test [5]; -52.6% (active) in [6]. Moreover, the growth was -44.9% (active) in test [7], -47.1% (active) in test [8] and -64.4% (active) in test [9].

With `O=C1Nc2ccc(Br)cc2/C1=N/c1nc(-c2ccccc2)cs1`, the growth in test [1] is 92.4%; in test [2], 75.7%; in test [3], 88%; in test [4], 53.8%; in test [5] it was 90.9%; in test [6], 71.4%. Also, the growth was 80.3% in test [7], 85.2% in test [8] and 94.7% in [9].

In the case of `C=C1C(=O)O[C@H]2[C@H]1CC/C(COC(=O)NCc1[nH]nc3ccccc13)=C\CC[C@@]1(C)O[C@@H]21`, the growth in [1] is 69.4%; in test [2], 65.4%; in [3], 87.6%; in test [4] it was 48.6%; in test [5] it was 28.6%; in [6] it was -68.6% (active). The growth in test [7] was 45.6%; in test [8], -25.4% (active); in test [9], -76.7% (active).

With `COc1ccc(-c2cnnn2-c2nonc2-n2cccc2)cc1`, the growth in [1] is 3.55% (active); in test [2], 23.6%; in test [3], 49.6%; in [4], 27.2%; in [5] it was 7.52% (active); in test [6], -4.72% (active). In addition, the growth in test [7] is 26%; in test [8], 36.6%; in [9], -43.1% (active).

For `Clc1ccc(-c2nc(-c3cccs3)no2)cc1`, the growth in test [1] is 89.9%; in test [2], 97.3%; in test [3], 99.4%; in [4], 85.9%; in test [5], 97.4%; in test [6], 85.8%. Moreover, the results for the growth in [7], in test [8] and in [9] were 94.8%, 94.5% and 109%, respectively.

As to `CC1CCN(CCCCCOc2ccc3oc4ccc(Cl)cc4c(=O)c3c2)CC1`, the growth in test [1] was 73.6%; in [2], 94.7%; in test [3], 79.8%; in [4], 77.1%; in test [5], 26.6%; in test [6] it was 52.9%. The growth in test [7] is 47.5%; in test [8], 45.8%; in test [9], 21.7%.

Consider `Nc1nc(NC2CC2)cc(-c2cccc(Cl)c2Cl)n1`, for which the growth in test [1] was 71.7%; in test [2] it was 92.3%; in [3] it was 101%; in test [4], 47.1%; in [5] it was 27.6%; in test [6], 3.95% (active). Further, the growth in [7] was 32.6%; in test [8], 69.2%; in test [9], 44.1%.

For the compound `COc1ccc(C(=O)OC2C(OC3C(O)COC(O[C@H]4C[C@H]5[C@@H]6CC=C7C[C@@H](O)CC[C@]7(C)[C@H]6CC[C@]5(C)[C@H]4[C@H](C)C(=O)CCC(C)C)C3OC(N)=O)OCC(O)C2O)cc1` (stereo partly drawn), the growth was 23.3% in test [1]; -1.18% (active) in test [2]; 53.7% in test [3]; -22.2% (active) in test [4]; -35.7% (active) in test [5]; -68.7% (active) in test [6]. Further, the growth in test [7] is 11.3%; in test [8] it was -59.4% (active); in test [9] it was -58% (active).

With `COc1cc(C2CC(c3ccccc3)=NN2C=O)ccc1Oc1ccnc2cc(Cl)ccc12` (stereo not drawn), the growth in test [1] was 36.7%; in test [2], 46.6%; in [3], 100%; in test [4], 74.2%; in [5], 73.8%; in test [6], 42.7%. Also, the figures for the growth in [7], in test [8] and in [9] were 56%, 79.9% and 101%, respectively.

Regarding `COc1cccc(-c2cc(-c3cccs3)c(C#N)c(=O)[nH]2)c1`, the growth in test [1] is 98.9%; in test [2] it was 110%; in test [3] it was 108%; in [4] it was 108%; in test [5], 102%; in test [6], 98.8%. Further, the growth in [7] was 102%; in test [8], 94.1%; in test [9], 111%.

As to `CC(C)[C@@]12C[C@@H](OC(=O)[C@H]3CO3)[C@@](C)(O1)[C@@H]1CC[C@@H](C)[C@H]1[C@@H]2OC(=O)/C=C/c1ccccc1`, the growth in [1] is 88.4%; in test [2], 54.1%; in test [3] it was 85.4%; in [4], 72%; in [5] it was 89.8%; in [6], 72.2%. For the same compound, the growth in [7] is 61.5%; in [8], 91.3%; in [9] it was 109%.

The values above are taken from PubChem BioAssay (NCI).
